Laboratory results: PubChem BioAssay (NCI)
This is part of a sample that, as a whole, favours compounds with a hit. Of some 83,000 tested, about 20% had one in any assay.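 Cells were grown in 96-well plates and exposed to the test compound at a single concentration for 48 hours; results are reported as percent growth, with values below 10 considered active.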 Values without a mark were called inactive. Calls of active or inactive are those of the source.

Columns and labels:
Assay in all cases: NCI-60 one-dose screen, 48 h (100 = growth as untreated, 0 = no growth, -100 = all killed)
[1] = tested on: 786-0 renal; conditions: 10 µM unless noted
[2] = tested on: DU-145 prostate; conditions: 10 µM unless noted
[3] = tested on: MDA-MB-231 breast; conditions: 10 µM unless noted
[4] = tested on: SF-268 CNS; conditions: 10 µM unless noted
[5] = tested on: SF-539 CNS; conditions: 10 µM unless noted
[6] = tested on: UACC-257 melanoma; conditions: 10 µM unless noted
[7] = tested on: HCT-15 colon; conditions: 10 µM
[8] = tested on: SNB-19 CNS; conditions: 10 µM unless noted
[9] = tested on: PC-3 prostate; conditions: 10 µM unless noted
[10] = tested on: UACC-62 melanoma; conditions: 10 µM unless noted
[11] = tested on: LOX IMVI melanoma; conditions: 10 µM unless noted
[12] = tested on: SK-MEL-28 melanoma; conditions: 10 µM unless noted
[13] = tested on: SN12C renal; conditions: 10 µM unless noted
[14] = tested on: MOLT-4 leukemia; conditions: 10 µM
[15] = tested on: OVCAR-8 ovarian; conditions: 10 µM unless noted
[16] = tested on: OVCAR-3 ovarian; conditions: 10 µM unless noted
[17] = tested on: MDA-MB-435 melanoma; conditions: 10 µM unless noted
[18] = tested on: SW-620 colon; conditions: 10 µM unless noted
[19] = tested on: MCF7 breast; conditions: 10 µM unless noted
[20] = tested on: KM12 colon; conditions: 10 µM unless noted

## CN1CCN(C(=O)COc2ccc(/C=C3\CC4C5CC=C6CC(Cl)CCC6(C)C5CCC4(C)C3=O)cc2)CC1 (stereo not drawn)
[1]
  growth: 70.2%
[2]
  growth: 64.9%
[3]
  growth: 75.2%
[4]
  growth: 73.2%
[5]
  growth: 93.6%
[6]
  growth: 38.8%
[7]
  growth: 54.4%
[8]
  growth: 98%
[9]
  growth: 71.3%
[10]
  growth: 90%
[11]
  growth: 23.5%
[12]
  growth: 103%
[13]
  growth: 79.7%
[14]
  growth: 59.3%
[15]
  growth: 78.9%
[16]
  growth: 76.1%
[17]
  growth: 56.6%
[18]
  growth: 40.4%
[19]
  growth: 83.9%
[20]
  growth: 72.9%

## O=S(=O)(c1ccc(Cl)cc1)C(Cl)(Cl)Cl
[1]
  growth: 51.8%
[2]
  growth: 49.4%
[3]
  growth: 42%
[4]
  growth: 45.5%
[5]
  growth: 33.8%
[6]
  growth: 28.2%
[7]
  growth: 39%
[8]
  growth: 82.9%
[9]
  growth: 49.1%
[10]
  growth: 46.6%
[11]
  growth: 35.1%
[12]
  growth: 38.5%
[13]
  growth: 58.3%
[14]
  growth: 16.2%
[15]
  growth: 58.5%
[16]
  growth: -15.6% (active)
[17]
  growth: -14.8% (active)
[18]
  growth: 24.4%
[19]
  growth: 23.8%
[20]
  growth: 23.4%

## CC(=O)[O][Hg][CH2]C1(C)COC(C)([CH2][Hg][O]C(C)=O)CO1 (stereo not drawn)
[1]
  growth: 79%
[3]
  growth: 42.8%
[4]
  growth: 88.2%
[5]
  growth: -87.2% (active)
[6]
  growth: 93.6%
[7]
  growth: -94% (active)
[8]
  growth: 71.1%
[9]
  growth: 89.5%
[10]
  growth: 95.8%
[11]
  growth: -98.4% (active)
[12]
  growth: 18.3%
[13]
  growth: -87.1% (active)
[14]
  growth: -19.9% (active)
[15]
  growth: 50.7%
[16]
  growth: -100% (active)
[17]
  growth: -2.3% (active)
[18]
  growth: -92.3% (active)
[19]
  growth: -81.1% (active)
